Among the data in PubChem BioAssay AID624300 (Southern Research Specialized Biocontainment Screening …, 2012) are outcome values, retold here.

In all, about 2,400 compounds went through this assay and about 360 (15%) were called active.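 How the source made its calls: active means viability falls under 70% at one or more tested concentrations, taken as toxicity; inactive means viability stays over 70% at every dose.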 These entries were drawn from the full list. Results with a measured potency or affinity are listed apart.

A short description of this assay: viability loss in HeLa cells – cytotoxicity control for MgcRacGAP inhibitor project, dose response (AID 624300). The note with it: CellTiter-Glo luminescence, 24 h; series mostly up to 100 µM. For orientation: ATP-based viability assays read luminescence as a measure of living cells.
As for `Oc1ccc(-c2cn3c(n2)SCC3)cc1`, the outcome was inactive.
On to `CCN(CC)c1ccc(NC(=O)COc2ccc(-n3cnnn3)cc2)cc1`, for which the outcome was inactive.
For `COc1cc(/C=C/CN2CCC(CO)(CC3CCCCO3)CC2)ccc1O` (stereo not drawn), the result was inactive.
For the compound `CC(NS(=O)(=O)c1ccc(Cl)cc1)C(=O)OCC(=O)Nc1ccc(N(C)C)cc1` (stereo not drawn), the compound was classed as inactive.
As for `CCN(CC)CCCNCC(=O)Nc1ccc2c(c1)CCC2`, the outcome was inactive.
The value for `COC(=O)c1c(NC(=O)CCNCc2ccco2)sc2c1CCC2` was “inactive”; that for `O=c1c2ccccc2n2c(=S)[nH]nc2n1-c1ccccc1` was “inactive”.
The value for `CN(C)C=NC1=NN(c2cccc(C(F)(F)F)c2)CC1` was “inactive”; that for `Cc1ccc(N2C(N)=C(C#N)C3(C(=O)N(C)c4ccccc43)C3=C2CC(C)(C)CC3=O)cc1Cl` (stereo not drawn) was “inactive”.
The value for `C=C1CC(C(=O)N/N=C/c2ccc(O)cc2)C1` was “inactive”; that for `COc1cccc(-c2cc(C(=O)N3CCN(c4ccc(F)cc4)CC3)no2)c1` was “inactive”; that for `O=c1c2ccc(F)cc2sn1-c1ccccc1` was “inactive”.
For `COc1ccc(N2C(=O)/C(=C/N(C)C)NC2=S)cc1`, the compound was classed as inactive.
For the compound `CC(=O)Nc1ccc2sn(-c3ccccc3)c(=O)c2c1`, the compound was classed as inactive.
As to `NS(=O)(=O)c1ccc(CCNCC(=O)N2CCC(Cc3ccccc3)CC2)cc1`, the compound was classed as inactive.
The value for `CSC1=NN(c2ccccc2)CN(c2ccccc2)N1C` was “inactive”; that for `O=C(CNc1ccc(Oc2ccccc2)cc1)N1CCOCC1` was “inactive”; that for `COCC(C)NCc1ccccc1C` (stereo not drawn) was “inactive”.
Turning to `C[n+]1ccc(/C=C/c2ccccc2O)c2ccccc21`, the call was inactive.
The value for `CCOc1ccccc1N1CCN(C/C=C/c2ccc(N(C)C)cc2)CC1` was “inactive”; that for `CN(C)c1ccc(C=Cc2cnccn2)cc1` was “inactive”; that for `CCOCCCn1c(=O)c2ccccc2n2c(=S)[nH]nc12` was “inactive”.
The value for `COc1cc(/C=C(/NC(=O)c2ccccc2)C(=O)Nc2ccc(O)cc2)c([N+](=O)[O-])cc1OC` was “inactive”; that for `COc1ccc(CN2CCN(Cc3ccc(C(F)(F)F)cc3)CC2)cc1` was “inactive”.
For the compound `O=C(NCc1ccccc1)/C(=C\c1ccc(O)cc1)NC(=O)c1ccco1`, the call was inactive.
On to `CC(C)C1=Nc2cccc3cccc(c23)N1`, for which the outcome was inactive.
The value for `COc1ccc(OC(=O)COc2cccc(C)c2)cc1` was “inactive”.
As to `CN(C)c1ccc2cc(S(=O)(=O)O)cc(O)c2c1`, the compound was classed as inactive.
In the case of `ON=C1c2ccccc2-c2ccc(O)cc21`, the compound was called inactive.
In the case of `O=C(O)c1ccc2c(c1)C(=O)/C(=C\c1ccco1)C2=O` it was “inactive”; in that of `Clc1nc(NCc2cccnc2)nc(N2CCOCC2)n1`, “inactive”.
For the compound `COc1cc(N)ccc1NC(=O)c1cccs1`, the outcome was inactive.
The value for `COc1ccc(NC2CCCN(C(=O)c3ccc(C)nc3)C2)cc1` (stereo not drawn) was “inactive”; that for `COc1cc(/C=C/C(=O)OCC(=O)NCCC2=CCCCC2)ccc1O` was “inactive”; that for `COc1ccc(OC)c(CN2CCSCC2)c1` was “inactive”.
For `CCOc1cc(N2CCOCC2)c(OCC)cc1NC(=O)c1ccc(C)s1`, the compound was classed as inactive.
In the case of `Cc1ccc(/C=[N+](\[O-])c2ccc(N(C)C)cc2)c2nsnc12` it was “inactive”; in that of `CCOC(=O)SC1=N/C(=C\c2ccc(N(C)C)cc2)C(=O)S1`, “inactive”.
For `CN(C)c1cc2c3ccccc3n(C)c2cc1N`, the compound was classed as inactive.
In the case of `COc1ccc(NC2=NCCC2)cc1` it was “inactive”.
Regarding `COc1cc(/C=C/C(=O)OCC(=O)N2CCC(Cc3ccccc3)CC2)ccc1O`, the call was inactive.
As to `Cc1ccc2oc(=O)c(/C=C(\O)c3ccccc3)nc2c1`, the result was inactive.
In the case of `C/C(=N\NC(=O)CSCc1ccccc1Cl)c1cc(O)ccc1O` it was “inactive”.
In the case of `COc1ccc(C(=O)Nc2ccc(N3CCCCCC3)cc2)cc1S(=O)(=O)N1CCOCC1`, the result was inactive.
The value for `CCOc1ccc(Nc2n[nH]c(=S)s2)cc1` was “inactive”; that for `COc1cc(/C=N\NC(=O)CNC(=O)C(c2ccccc2)c2ccccc2)ccc1O` was “inactive”.
In the case of `CSc1ncnc2c1ncn2CCCNc1ccc(C)c(C)c1` it was “inactive”; in that of `CCOC(=O)c1sc(/N=C/c2c(O)ccc3ccccc23)cc1C`, “inactive”.
The value for `Nc1ccc(Nc2nc(-c3cc4ccccc4oc3=O)cs2)cc1` was “inactive”; that for `Nc1ccc2c(c1Br)Cc1ccccc1-2` was “inactive”.
Turning to `COc1cc(CN2CCN(Cc3ccc(C(F)(F)F)cc3)CC2)cc(OC)c1OC`, the call was inactive.
In the case of `Nc1c(Cl)cc(NC(=O)c2ccccc2C(=O)O)cc1Br` it was “inactive”; in that of `COc1ccc2c(c1OC)C(=O)OC2CC(=O)c1ccc(O)c(O)c1` (stereo not drawn), “inactive”; in that of `O=C(/C=C/c1ccc(O)c(O)c1)NC(=O)c1ccccc1O`, “inactive”.
The value for `COc1ccc(/C=N/NC(=O)c2ccc(CSc3nc(C)cc(C)n3)cc2)cc1O` was “inactive”.
In the case of `O=C(COc1cccc2cccnc12)N/N=C/c1ccc(O)cc1` it was “inactive”; in that of `O=C(Nc1ccccc1)c1cccc(-c2nnc(-c3ccccc3)o2)c1`, “inactive”.
Turning to `COc1ccc(NC(=O)c2cccc(-c3ccc(O)cc3)c2)cn1`, the compound was classed as inactive.
As to `O=C(CN1CCCCCC1)NCC1CCCO1` (stereo not drawn), the compound was classed as inactive.
`C#CCOCCOCCOCCNc1nc(N2CCN(C(=O)C([C@@H](C)O)n3cc([C@@H](N)CCCCN)nn3)CC2)nc(N2CCN(C(=O)[C@H](CO)n3cc([C@@H](N)C(C)C)nn3)CC2)n1` (stereo partly drawn): the compound was classed as inactive.
Consider `OCCN(C=NC1=NN(c2cccc(C(F)(F)F)c2)CC1)CCO`, for which the outcome was inactive.
The value for `O=C(N/N=C/c1ccc(O)c(O)c1)c1ccc(-n2cnnn2)cc1` was “inactive”; that for `Cc1cc(-c2n[nH]c(=S)n2/N=C/c2sccc2C)n[nH]1` was “inactive”.
In the case of `COc1ccc(NCCC#N)cc1` it was “inactive”.
Turning to `COc1ccc(NC2CCCN(C(=O)c3cccc(N(C)C)c3)C2)cc1` (stereo not drawn), the compound was classed as inactive.
On to `CCOc1cc(N2CCOCC2)c(OCC)cc1NCC(=O)N1CCN(Cc2ccccc2)CC1`, for which the compound was classed as inactive.
In the case of `Cc1[nH]n(-c2ccccc2)c(=O)c1/C=N/N(C)c1ccccc1` it was “inactive”; in that of `Nc1ccc(N2CCN(c3cccc(Cl)c3)CC2)cc1`, “inactive”; in that of `Brc1cccc(OCCN2CCOCC2)c1`, “inactive”.
In the case of `CCS(=O)(=O)NC(C)C(c1cccs1)N1CCN(c2ccc(OC)cc2)CC1` (stereo not drawn) it was “inactive”; in that of `O=C1CCCCCN1Sc1ccccc1`, “inactive”.
The value for `C=C1c2cccc(O)c2C(O)=C2C(=O)[C@]3(O)C(O)=C(C(N)=O)C(=O)[C@@H](N(C)C)[C@@H]3[C@@H](O)[C@H]12` was “inactive”; that for `CCOc1cc(-c2cc(-c3ccccc3)nc(N)c2C#N)ccc1O` was “inactive”; that for `CCOc1cc(-c2cc(-c3ccc(N)cc3)nc(N)c2C#N)ccc1O` was “inactive”.
Turning to `CCOc1cc(/C=N/NC(=O)c2ccccc2-n2cccc2)ccc1O`, the call was inactive.
Regarding `Nc1ccc2nc(-c3ccc(Cl)cc3)[nH]c2c1`, the outcome was inactive.
In the case of `Nc1ccc2nc(-c3cccnc3)[nH]c2c1` it was “inactive”.
With `COc1cc(CNC2CCCCC2OC)cc(OC)c1` (stereo not drawn), the result was inactive.
As for `COc1ccc2c3c(cccc13)N(C)N=C2C`, the result was inactive.
As for `Cc1cccc(N2CCC(N=CN(C)C)=N2)c1`, the result was inactive.
As to `CCOC(=O)N/N=C/c1ccc(N(CC)CC)cc1O`, the compound was called inactive.
The value for `O=C(CCC(=O)Nc1ccc(F)cc1)N/N=C/c1ccc(O)cc1` was “inactive”.
`Cc1cc(N2CCCC2)ccc1NC(=O)CN1C(=O)NC2(CCCCC2)C1=O`: the call was inactive.
Regarding `COc1ccc(CN(C)CCc2ccccn2)cc1OC`, the result was inactive.
`COc1cc(CN(C)CCc2ccccn2)cc(OC)c1OC`: the result was inactive.
For the compound `COc1cc(/C(C)=N/N2CCN(Cc3ccc(C)cc3)CC2)ccc1O`, the call was inactive.
Consider `O=C(CN1CCN(S(=O)(=O)c2ccccc2F)CC1)N1CCc2ccccc2C1`, for which the call was inactive.
For `O=c1c2sc3ccccc3c2[nH]c(=S)n1CCN1CCOCC1`, the outcome was inactive.
The value for `O=C(O)CCCn1c(=S)[nH]c2c(sc3ccc([N+](=O)[O-])cc32)c1=O` was “inactive”; that for `COc1cc(/C=N/NC(=O)c2cnccn2)ccc1O` was “inactive”; that for `CC1CN(CCCCN2C(=O)c3ccccc3C2=O)CC(C)O1` (stereo not drawn) was “inactive”.
With `CCCCN(CCCC)CCNC(=O)CSCc1ccc(C)cc1`, the compound was called inactive.
Turning to `CCCCN(CC)CCNC(=O)CCC(=O)Nc1ccc2nc(N3CCN(C)CC3)cc(C)c2c1`, the outcome was inactive.
In the case of `CC1(C)Nc2cccc3cccc(c23)N1` it was “inactive”; in that of `COc1ccc(Br)cc1CN1CCC(N2CCCC2)CC1`, “inactive”.
For `CCOc1ccc(NCc2cccn2-c2nnc(N3CCC(C(=O)NCCCN4CCCCC4)CC3)s2)cc1`, the compound was called inactive.
The value for `CC(/C=C/c1ccc(O)cc1)=N/O` was “inactive”; that for `COc1ccc(NC2CCCN(C(=O)CSc3ccccc3)C2)cc1OC` (stereo not drawn) was “inactive”.
The value for `Cc1ccc(/C=C2/C(=O)c3ccc(C(=O)O)cc3C2=O)o1` was “inactive”; that for `Cc1ccc(/C=C2/C(=O)ON=C2c2ccccc2)o1` was “inactive”.
In the case of `CC1(C)OC(=O)C(=Cc2ccc(-c3ccc(S(N)(=O)=O)cc3)o2)C(=O)O1` it was “inactive”.
For the compound `O=S(=O)(O)c1cc(O)c2cc(Nc3ccccc3)ccc2c1`, the call was inactive.
In the case of `Nc1ccccc1Nc1cccc(C(F)(F)F)c1` it was “inactive”; in that of `CCOC(=O)c1[nH]c2ccc(C)cc2c1N`, “inactive”; in that of `COc1cc(/C=C/C(=O)OCc2cn3cc(Cl)ccc3n2)ccc1O`, “inactive”.
The value for `O=C(Nc1ccc(Nc2ccccc2)cc1)C1CC1` was “inactive”.
Consider `CC(=O)Nc1ccc(Nc2ccccc2)cc1`, for which the compound was classed as inactive.
Consider `O=C(O)c1ccccc1C(=O)Nc1ccc(Nc2ccccc2)cc1`, for which the result was inactive.
In the case of `Cc1oc(-c2ccccc2)cc1C(=O)Nc1ccc(N(C)C)cc1` it was “inactive”.
With `CCN1CCN(c2ccc(N=Cc3ccc(O)cc3O)cc2)CC1`, the call was inactive.
With `Cc1ccc(C)c(OCCCCN2CCCCC2)c1`, the result was inactive.
In the case of `CCOc1cc(/C=C/c2cccc[n+]2C)ccc1O`, the result was inactive.
In the case of `c1csc(CNc2ccc3c(c2)OCCO3)c1` it was “inactive”.
The value for `Cc1ccc(S(=O)(=O)Oc2ccc(/C=C3\C(=N)N4N=C(S(C)(=O)=O)SC4=NC3=O)cc2)cc1` was “inactive”; that for `CCN(CC(=O)NCc1ccc(F)cc1)C(=O)CN1CCN(c2ccc(OC)cc2)CC1` was “inactive”.
The value for `O=C(CNCC1CCCO1)Nc1ccc(N2CCCCCC2)cc1` (stereo not drawn) was “inactive”; that for `Cc1ccccc1N1C(S)=C(C#N)C(=O)NC1c1cccs1` (stereo not drawn) was “inactive”; that for `Cc1ncc(CO)c(/C=N/Nc2ccc(C(F)(F)F)cn2)c1O` was “inactive”.
